PubChem BioAssay (NCATS)
Several values for one entry are separate records, joined by “and”; a condition that tells them apart may be missing. Identical values can stand only once. Records with an inconclusive call do not appear. Activity calls are given as the source filed them. Unless noted, the call rests on the fitted dose curve; in most records, active means well fitted curve in the direction sought with a large enough effect; inconclusive means small, poorly fitted or top-dose-only effect, or another doubt; inactive means no such curve, though single readings can be large; an effect the other way counts as inactive or inconclusive.

Key:
[1] = molecular target: Glucocorticoid receptor (Homo sapiens) (UniProt P04150); test: GR-GFP Redistribution (AID 450;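 active means compounds whose dose series gives a full or clear partial fitted curve of increased nuclear translocation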; further: potency means the concentration at half of the fitted maximal effect); conditions: U2OS GR-GFP nuclear translocation, laser cytometry, 2 h
Chain of Glucocorticoid receptor (Homo sapiens) (P04150 whole entry, looked up, the tested form may be a part): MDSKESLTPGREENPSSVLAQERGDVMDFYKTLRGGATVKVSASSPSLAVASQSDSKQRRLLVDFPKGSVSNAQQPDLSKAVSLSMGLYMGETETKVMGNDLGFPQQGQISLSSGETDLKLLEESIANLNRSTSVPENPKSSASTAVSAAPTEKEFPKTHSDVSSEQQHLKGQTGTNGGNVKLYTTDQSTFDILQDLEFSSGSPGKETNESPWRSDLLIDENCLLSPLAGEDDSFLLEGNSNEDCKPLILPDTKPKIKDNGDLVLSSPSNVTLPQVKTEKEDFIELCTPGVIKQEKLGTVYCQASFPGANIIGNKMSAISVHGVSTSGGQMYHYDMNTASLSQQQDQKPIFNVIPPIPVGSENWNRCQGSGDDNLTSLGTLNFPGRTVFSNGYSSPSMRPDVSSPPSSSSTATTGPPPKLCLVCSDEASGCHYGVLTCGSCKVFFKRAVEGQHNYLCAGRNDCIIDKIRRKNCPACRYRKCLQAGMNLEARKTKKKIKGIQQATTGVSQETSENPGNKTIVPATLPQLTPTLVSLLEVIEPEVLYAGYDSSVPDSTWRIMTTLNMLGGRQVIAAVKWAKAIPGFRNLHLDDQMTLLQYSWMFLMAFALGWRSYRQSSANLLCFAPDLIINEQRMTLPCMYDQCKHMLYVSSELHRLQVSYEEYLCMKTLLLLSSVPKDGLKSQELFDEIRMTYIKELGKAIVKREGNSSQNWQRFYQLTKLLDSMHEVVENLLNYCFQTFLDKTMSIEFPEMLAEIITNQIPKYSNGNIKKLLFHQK

[2] = molecular target: Glucocorticoid receptor (Homo sapiens) (UniProt P04150); test: GR-EFC Redistribution (AID 451; calls by dose curve; further: potency means the concentration at half of the fitted maximal effect); conditions: CHO-K1 GR-EFC translocation, beta-gal luminescence, 2 h
Outline: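 CHO-K1 cells stably expressing nuclear-localized β-gal enzyme acceptor and GR fused C-terminally to the enzyme donor fragment; ligand-driven nuclear translocation restores β-gal by complementation. Compounds titrated up to 46 uM final, 2 h at 37 °C; luminescence read.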

[3] = molecular target: Mitogen-activated protein kinase 10 (Mus musculus) (UniProt Q61831); test: JNK3 AlphaScreen Assay (AID 530; active means well fitted curve in either direction with a large enough effect, not every such curve was filed as active;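 further: kinase came from lysate of stimulated human HepG2 cells; signal reports phosphorylation of biotinylated GST-cJun 1-79 at Ser73 with 10 µM ATP; on the % scale 0 is the no-effect control and ±100 the full control effect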); conditions: JNK3 lysate, c-Jun phosphorylation; series mostly up to 57.1 µM
Outline: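 Biotinylated GST-cJun(1-79) served as substrate for JNK3 in HepG2 lysates stimulated with IL-1beta and TNF-alpha. ATP was 10 uM final, pH 7.6. Ser73 phosphorylation was quantified by AlphaScreen (680 nm excitation).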

[4] = molecular target: 3',5'-cyclic-AMP phosphodiesterase 4B (Homo sapiens) (UniProt Q07343); test: qHTS Assay for Inhibitors of PDE-IV (AID 607; active means well fitted activation curve with a large enough effect in the main read-out, with a control signal flat, not every such curve was filed as active; further: % of control where 0% means no effect); conditions: HEK293 ACTOne CNG channel cells, membrane potential fluorescence; series mostly up to 22.9 µM
Chain of 3',5'-cyclic-AMP phosphodiesterase 4B (Homo sapiens) (Q07343 whole entry, looked up): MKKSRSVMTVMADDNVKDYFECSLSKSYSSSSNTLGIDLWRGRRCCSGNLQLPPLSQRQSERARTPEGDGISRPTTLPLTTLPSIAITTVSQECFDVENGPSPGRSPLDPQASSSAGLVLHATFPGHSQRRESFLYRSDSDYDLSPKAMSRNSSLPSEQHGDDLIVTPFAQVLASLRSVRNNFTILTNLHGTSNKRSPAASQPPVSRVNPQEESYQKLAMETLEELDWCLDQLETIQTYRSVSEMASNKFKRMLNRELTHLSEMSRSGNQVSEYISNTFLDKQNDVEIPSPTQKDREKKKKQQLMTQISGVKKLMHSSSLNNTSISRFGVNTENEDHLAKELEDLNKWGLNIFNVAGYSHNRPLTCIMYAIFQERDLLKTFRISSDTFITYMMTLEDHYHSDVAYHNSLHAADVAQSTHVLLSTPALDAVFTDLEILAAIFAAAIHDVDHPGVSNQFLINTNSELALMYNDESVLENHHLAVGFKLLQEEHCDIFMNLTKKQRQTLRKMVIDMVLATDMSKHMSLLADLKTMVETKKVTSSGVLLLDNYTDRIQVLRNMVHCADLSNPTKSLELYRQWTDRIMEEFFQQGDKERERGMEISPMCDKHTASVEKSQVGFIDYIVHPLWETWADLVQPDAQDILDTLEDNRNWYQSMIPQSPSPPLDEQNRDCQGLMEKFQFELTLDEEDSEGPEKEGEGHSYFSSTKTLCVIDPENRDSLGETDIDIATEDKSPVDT
Outline: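 Cell-based read-out of cAMP via a modified cyclic nucleotide-gated channel and membrane potential dye (535/590 nm) in HEK293 cells expressing PDE4 endogenously. Compounds tested up to 22.9 uM final; 100 uM RO 20-1724 reference.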

[5] = molecular target: Cytochrome P450 2C19 (Homo sapiens) (UniProt P33261); test: qHTS Assay for Inhibitors and Substrates of Cytochrome P450 2C19 (AID 899); conditions: recombinant CYP2C19, luciferin-H EGE luminescence; series mostly up to 57.1 µM; further: potency means the concentration at half of the fitted maximal effect; nearly all actives have a fitted effect of over 60% in size
Outline: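 In 50mM KPO4, the reaction held 5nM enzyme and KM-level (10uM) Luciferin-H EGE; it ran 60 min at 37C after NADPH regeneration and a 10 min compound preincubation. Luminescence values were scaled to 57uM ketoconazole as complete inhibition.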

[6] = qHTS Assay for Lipid Storage Modulators (AID 1519; calls by dose curve); conditions: Drosophila S3 cells, BODIPY lipid droplet/cell ratio, laser cytometry, cells loaded with oleic acid; for activity change, negative = inhibition: at 57.5 µM (top of the series)
Outline: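 Cells seeded at 5,000 per well were treated with compounds over a concentration series and loaded with oleic acid (400 uM, as added). Lipid droplet fluorescence (488 nm excitation, 500-530 nm channel) was read by laser-scanning cytometry and normalized to 20 uM Triacsin C.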

[7] = molecular target: DNA dC->dU-editing enzyme APOBEC-3G (Homo sapiens) (UniProt Q9HC16); test: qHTS for inhibitors of Vif-A3G interactions: Validation (AID 588379); conditions: Vif-A3G protein interaction assay; series mostly up to 46.1 µM; further: 0% is about no effect
Chain of DNA dC->dU-editing enzyme APOBEC-3G (Homo sapiens) (Q9HC16 whole entry, looked up): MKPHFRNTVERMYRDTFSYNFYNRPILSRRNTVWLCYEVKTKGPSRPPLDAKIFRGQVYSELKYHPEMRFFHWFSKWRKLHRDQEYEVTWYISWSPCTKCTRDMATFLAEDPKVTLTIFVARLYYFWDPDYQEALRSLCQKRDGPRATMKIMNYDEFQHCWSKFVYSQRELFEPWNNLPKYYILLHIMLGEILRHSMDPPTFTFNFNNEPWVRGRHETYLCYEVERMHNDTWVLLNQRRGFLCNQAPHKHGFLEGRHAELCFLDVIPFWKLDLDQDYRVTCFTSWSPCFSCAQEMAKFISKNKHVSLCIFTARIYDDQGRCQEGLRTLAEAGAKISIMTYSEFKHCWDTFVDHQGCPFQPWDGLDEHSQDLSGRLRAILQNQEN
Outline: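 Yellow fluorescence (Ex 488, Em 500-530) of Vif-coexpressing HeLa A3G-eYFP cells, scanned by Acumen cytometer, reports blocked A3G degradation. Cells plated at 700/well overnight at 37 deg C before compound addition, then a further overnight compound incubation at 37 deg C.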

[8] = system: Zika virus NS2B-NS3 protease; test: Primary screen GU AMC qHTS for Zika virus inhibitors (AID 1347154); conditions: Zika NS2B-NS3 unlinked protease, AMC fluorogenic substrate; series mostly up to 54.1 µM;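 further: 0% = no-inhibitor control and -100% = no-enzyme control; nearly all actives have a fitted effect of over 70% in size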
Outline: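 Unlinked Zika NS2B hydrophilic domain/NS3 protease domain noncovalent complex (25 nM final) in 10 mM Tris-HCl pH 8.0, 0.01% Tween 20, with AMC peptide substrate. Fluorescence (ex 340, em 450 nm) change over 15 min, room temperature; percent inhibition fitted to 4-parameter Hill equation.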

[9] = Primary qHTS for small molecule stabilizers of the endoplasmic reticulum resident proteome: Secreted ER Calcium Modulated Protein (SERCaMP) assay (AID 1508630); conditions: SH-SY5Y GLuc-SERCaMP (Gaussia luciferase released on ER calcium loss) secretion, thapsigargin, luminescence; series mostly up to 38.4 µM; further: on the % scale 0 is the no-effect control and ±100 the full control effect
Outline: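 The SH-SY5Y reporter protocol was run at 3 concentrations up to 38.3 uM (primary) or 11 concentrations (follow-up): 16 h compound, 100 nM thapsigargin for 4 h, then extracellular luciferase luminescence.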

[10] = AP1 Signaling Pathway (AID 357; active means well fitted curve in either direction with a large enough effect, not every such curve was filed as active;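 further: ME-180 reporter cells stimulated with EGF at its EC50 level; on the % scale 0 is the no-effect control and ±100 the full control effect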); conditions: ME-180 AP-1-bla reporter, EGF-induced, beta-lactamase ratio, 5 h; at 38 µM (top of the series)
Outline: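 Modulation of EGF-driven AP-1 transcription was assessed with a beta-lactamase reporter in ME-180 cells. Compound and EC50 EGF were co-incubated 5 hours at 37 °C before 2.5-hour CCF4 loading at room temperature and dual-emission reading.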

[11] = molecular target: Cytochrome P450 1A2 (Homo sapiens) (UniProt P05177); test: p450-cyp1a2 (AID 410; calls by dose curve; further: potency means the concentration at half of the fitted maximal effect); conditions: recombinant CYP1A2, luciferin-ME demethylation, luminescence; series mostly up to 57 µM
Chain of Cytochrome P450 1A2 (Homo sapiens) (P05177 whole entry, looked up): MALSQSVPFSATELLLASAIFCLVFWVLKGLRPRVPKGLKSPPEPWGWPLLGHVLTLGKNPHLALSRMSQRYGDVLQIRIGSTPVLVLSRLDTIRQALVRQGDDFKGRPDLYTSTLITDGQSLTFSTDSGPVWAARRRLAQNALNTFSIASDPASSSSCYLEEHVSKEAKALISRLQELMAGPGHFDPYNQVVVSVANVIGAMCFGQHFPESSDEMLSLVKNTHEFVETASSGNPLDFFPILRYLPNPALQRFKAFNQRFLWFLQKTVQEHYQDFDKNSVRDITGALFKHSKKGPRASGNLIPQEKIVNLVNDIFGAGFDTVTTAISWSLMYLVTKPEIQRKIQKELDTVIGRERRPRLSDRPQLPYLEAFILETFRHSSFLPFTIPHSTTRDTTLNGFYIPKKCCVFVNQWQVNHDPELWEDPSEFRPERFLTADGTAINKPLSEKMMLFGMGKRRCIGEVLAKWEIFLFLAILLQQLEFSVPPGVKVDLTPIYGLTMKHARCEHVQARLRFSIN
Outline: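 20nM CYP1A2, 100uM Luciferin-ME (=Km), 100mM KPO4; cpd 10 min RT; +NADPH regen, 60 min RT; stop/detect 20 min; luminescence. Normalized to furafylline 57 uM = full inhibition.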

[12] = NFAT Signaling Pathway (AID 444; active means well fitted curve in either direction with a large enough effect, not every such curve was filed as active;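 further: carbachol stimulus at about its EC50 of 1 µM final; on the % scale 0 is the no-effect control and ±100 the full control effect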); conditions: Jurkat NFAT-bla M1, carbachol, beta-lactamase ratio, 5 h; at 38 µM (top of the series)
Outline: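 Jurkat cells carrying an NFAT-driven β-lactamase reporter and co-transfected muscarinic M1 receptor were treated with compound plus carbachol (1 uM final, an EC50 level) for 5 h at 37 °C. CCF4 loading followed for 1 h at RT; 460/530 nm ratio gave %activity.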

[13] = Stat Signaling Pathway (AID 446; active means well fitted curve in either direction with a large enough effect, not every such curve was filed as active); conditions: ME-180 (cervical carcinoma) SIE beta-lactamase reporter, IL-6 stimulated, 5 h; at 38 µM (top of the series)
Outline: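 FRET read-out (405 nm excitation, 460/530 nm emission) of a beta-lactamase reporter under a STAT-inducible element in ME-180 cervical carcinoma cells. Cells with compound receive 40 pM IL-6 for 5 h. Values are normalised to AC90 stimulation and AC90 JAK-inhibitor controls.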

[14] = molecular target: Guanine nucleotide-binding protein G(i) subunit alpha-1 (Homo sapiens) (UniProt P63096); test: qHTS Assay for Inhibitors of RGS12 GoLoco Motif Activity (Green Fluorophore) (AID 879); conditions: Galphai1/FITC-RGS12 GoLoco peptide, fluorescence polarization; series mostly up to 57.1 µM;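 further: 0% = labeled peptide with Gαi1 and full inhibition = labeled peptide alone without protein; negative values mean loss of peptide binding seen as reduced polarization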
Chain of Guanine nucleotide-binding protein G(i) subunit alpha-1 (Homo sapiens) (P63096 whole entry, looked up): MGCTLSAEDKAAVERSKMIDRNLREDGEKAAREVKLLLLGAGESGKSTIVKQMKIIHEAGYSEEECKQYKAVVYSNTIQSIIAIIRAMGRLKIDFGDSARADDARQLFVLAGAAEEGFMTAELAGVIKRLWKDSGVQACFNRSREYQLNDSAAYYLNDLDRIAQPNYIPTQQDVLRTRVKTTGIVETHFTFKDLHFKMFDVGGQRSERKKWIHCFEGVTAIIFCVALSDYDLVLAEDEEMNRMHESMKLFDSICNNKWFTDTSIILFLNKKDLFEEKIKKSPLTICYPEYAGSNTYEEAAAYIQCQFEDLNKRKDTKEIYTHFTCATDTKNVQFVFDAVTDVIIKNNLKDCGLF
Outline: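 A drop in FITC polarization marked displacement of the FITC-tagged RGS12 GoLoco peptide (10 nM) from Gαi1 (50 nM). Compounds were incubated 10 min at room temperature in Tris pH 7.5 buffer containing 150 mM NaCl, 0.1 mM GDP and 0.05% NP40; unlabeled peptide titration served as control.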

[15] = molecular target: Pyruvate kinase PKM (Homo sapiens) (UniProt P14618); test: qHTS Assay for Activators of Human Muscle Pyruvate Kinase (AID 954; active means well fitted curve in the direction sought with a large enough effect, not every such curve was filed as active;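 further: 0% = uninhibited enzyme and -100% = no enzyme or full thiadiazolimine inhibition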); conditions: purified human muscle pyruvate kinase, luciferase-coupled luminescence, 1 h; series mostly up to 57.5 µM
Chain of Pyruvate kinase PKM (Homo sapiens) (P14618 whole entry, looked up): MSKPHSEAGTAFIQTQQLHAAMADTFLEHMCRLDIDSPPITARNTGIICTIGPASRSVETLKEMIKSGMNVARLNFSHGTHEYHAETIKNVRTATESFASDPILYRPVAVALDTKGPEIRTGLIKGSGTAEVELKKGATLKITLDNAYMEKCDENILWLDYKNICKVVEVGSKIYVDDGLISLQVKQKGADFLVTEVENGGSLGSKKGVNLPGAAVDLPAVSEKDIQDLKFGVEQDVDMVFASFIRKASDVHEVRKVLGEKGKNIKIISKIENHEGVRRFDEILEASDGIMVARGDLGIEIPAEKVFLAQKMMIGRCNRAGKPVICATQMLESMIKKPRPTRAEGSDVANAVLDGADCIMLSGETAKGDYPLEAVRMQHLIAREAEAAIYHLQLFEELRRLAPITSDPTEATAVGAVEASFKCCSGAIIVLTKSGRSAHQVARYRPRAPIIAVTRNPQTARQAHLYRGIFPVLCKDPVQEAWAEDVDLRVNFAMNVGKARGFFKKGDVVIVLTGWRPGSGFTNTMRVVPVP
Outline: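 ATP production by PKM2 detected via luciferase luminescence after 1 h room-temperature reaction (0.1 nM enzyme, PEP at Km 0.5 mM, ADP 0.1 mM, pH 7.2 imidazole buffer). Inhibition scaled to no-enzyme control; activation referenced to 0.3 nM enzyme wells.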

[16] = molecular target: alpha-glucosidase (Oryza sativa, rice) (UniProt Q653V4); test: Counterscreen for Glucocerebrosidase Inhibitors: qHTS Assay for Rice alpha-Glucosidase at pH 5.0 (AID 997); conditions: rice alpha-glucosidase enzyme activity; series mostly up to 76.9 µM;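 further: 0% = full activity with enzyme and -100% = basal without enzyme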
Outline: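 Endpoint fluorogenic assay at pH 5.0: compounds (0.7 nM to 77 uM) titrated against 4 nM rice enzyme and 400 uM 4-MU-alpha-glucoside for 20 min at room temperature; NaOH/glycine stop, read ex 365/em 440 nm, Hill-fitted AC50.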

[17] = molecular target: Ubiquitin carboxyl-terminal hydrolase 1 (Homo sapiens) (UniProt O94782); test: Inhibitors of USP1/UAF1: Pilot qHTS (AID 504865); conditions: purified USP1/UAF1, Ub-rhodamine cleavage fluorescence; series mostly up to 114 µM;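 further: rhodamine fluorescence freed from ubiquitin-rhodamine substrate followed over time; top concentration of the series differs between compounds; on the % scale 0 is the no-effect control and ±100 the full control effect; nearly all actives have a fitted effect of over 35% in size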
Chain of Ubiquitin carboxyl-terminal hydrolase 1 (Homo sapiens) (O94782 whole entry, looked up): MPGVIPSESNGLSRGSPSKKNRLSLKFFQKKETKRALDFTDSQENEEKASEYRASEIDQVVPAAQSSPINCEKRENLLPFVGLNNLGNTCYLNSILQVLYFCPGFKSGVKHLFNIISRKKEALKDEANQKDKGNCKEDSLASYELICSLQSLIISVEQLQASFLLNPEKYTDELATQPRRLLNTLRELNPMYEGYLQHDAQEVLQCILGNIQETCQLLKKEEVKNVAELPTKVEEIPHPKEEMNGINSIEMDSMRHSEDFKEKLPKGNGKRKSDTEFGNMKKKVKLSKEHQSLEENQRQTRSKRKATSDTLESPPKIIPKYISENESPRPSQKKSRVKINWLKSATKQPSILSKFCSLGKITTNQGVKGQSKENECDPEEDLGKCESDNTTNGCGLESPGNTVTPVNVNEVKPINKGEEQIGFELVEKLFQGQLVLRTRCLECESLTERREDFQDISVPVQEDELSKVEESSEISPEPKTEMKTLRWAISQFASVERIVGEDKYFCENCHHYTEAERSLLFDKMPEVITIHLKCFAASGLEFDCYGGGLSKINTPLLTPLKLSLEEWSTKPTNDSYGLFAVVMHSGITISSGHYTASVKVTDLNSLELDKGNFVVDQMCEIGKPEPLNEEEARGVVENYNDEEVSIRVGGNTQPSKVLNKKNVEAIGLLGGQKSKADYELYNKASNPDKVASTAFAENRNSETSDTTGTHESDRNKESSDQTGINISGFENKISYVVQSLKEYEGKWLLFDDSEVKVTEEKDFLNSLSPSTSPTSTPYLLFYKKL
Outline: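 USP1/UAF1 complex (1nM) preincubated with compound 15 min at room temperature, then Ub-Rho substrate (150nM final) added. Fluorescence read kinetically at 480/540 nm, 6 reads every 60 seconds. Buffer: 50mM HEPES pH 7.8, 0.5mM EDTA, 0.1 mg/ml BSA, 1mM TCEP, 0.01% Tween-20.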

[18] = molecular target: Cytochrome P450 2C9 (Homo sapiens) (UniProt P11712); test: qHTS Assay for Inhibitors and Substrates of Cytochrome P450 2C9 (AID 883); conditions: recombinant CYP2C9, luciferin-H luminescence, 60 min; series mostly up to 57.1 µM; further: on the % scale 0 is the no-effect control and ±100 the full control effect; nearly all actives have a fitted effect of over 60% in size
Outline: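 CYP2C9 deoxyluciferin hydroxylation, 37C, 60 min with NADPH regeneration; 10nM enzyme, 100uM Luciferin-H (KM). Glo detection reagent stopped reaction; luminescence normalized to sulphaphenazole (57uM) full inhibition.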

[19] = molecular target: Cytochrome P450 3A4 (Homo sapiens) (UniProt P08684); test: qHTS Assay for Inhibitors and Substrates of Cytochrome P450 3A4 (AID 884); conditions: recombinant CYP3A4, Luciferin-PPXE luminescence; series mostly up to 57.1 µM; further: potency means the concentration at half of the fitted maximal effect; nearly all actives have a fitted effect of over 50% in size
Chain of Cytochrome P450 3A4 (Homo sapiens) (P08684 whole entry, looked up): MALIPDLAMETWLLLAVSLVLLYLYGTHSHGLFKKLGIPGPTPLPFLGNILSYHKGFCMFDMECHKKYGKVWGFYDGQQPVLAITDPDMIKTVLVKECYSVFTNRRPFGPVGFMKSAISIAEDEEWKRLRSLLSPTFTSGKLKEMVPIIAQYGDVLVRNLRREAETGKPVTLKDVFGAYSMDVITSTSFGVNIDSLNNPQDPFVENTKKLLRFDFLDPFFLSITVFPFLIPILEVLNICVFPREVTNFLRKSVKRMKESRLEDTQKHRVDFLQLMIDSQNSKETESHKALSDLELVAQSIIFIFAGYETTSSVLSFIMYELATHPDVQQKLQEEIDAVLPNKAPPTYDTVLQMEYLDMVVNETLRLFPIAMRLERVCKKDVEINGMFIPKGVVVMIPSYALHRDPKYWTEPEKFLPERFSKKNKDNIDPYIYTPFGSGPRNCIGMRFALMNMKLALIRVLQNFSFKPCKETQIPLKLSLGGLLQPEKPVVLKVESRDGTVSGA
Outline: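 Luminescent readout of luciferin produced by CYP3A4 (20 nM) dealkylation of Luciferin-PPXE, 25 uM (its KM). NADPH-driven reaction ran 60 min at RT after 10 min compound preincubation; data scaled to 57 uM ketoconazole as 100% inhibition.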

[20] = molecular target: Cytochrome P450 3A4 (Homo sapiens) (UniProt P08684); test: qHTS Assay for Activators of Cytochrome P450 3A4 (AID 885); conditions: recombinant CYP3A4, Luciferin-PPXE luminescence, 60 min; series mostly up to 57.1 µM; further: nearly all actives have a fitted effect of over 65% in size
Outline: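 Luminescent readout of luciferin formed from 25 uM Luciferin-PPXE (KM level) by 20 nM CYP3A4 in 200 mM KPO4, with 60 min NADPH-driven reaction at room temperature after 10 min compound exposure. Ketoconazole (57 uM) defined 100% inhibition.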

[21] = measured here: cell count channel max response
[22] = measured here: lipid channel max response

CC1(C)CO[C@H](CC(=O)O)CN1
-8.35%: max response [6, 21]
-12.8%: max response [6, 22]
active: Potency [5] 5.01 µM
inactive: Potency [1] > 46 µM | Potency [2] > 46 µM | Potency [3] | Potency [4] | activity change, negative = inhibition [6] -3% | Potency [7] | Potency [8] | Potency [9]

CCOC(=O)[C@@]12C[C@@H]1/C(=N/O)c1ccccc1O2
active: Potency [11] 3.98 µM and 316 nM
inactive: activity change, negative = inhibition [10] -6.63% | activity change, negative = inhibition [12] -7.55% | activity, negative = inhibition [13] -6.6% | Potency [1] > 46 µM | Potency [2] > 46 µM | Potency [3] | outcome [14] | outcome [15] | outcome [16] | Potency [17] | Potency [7] | Potency [8] | Potency [9]

N#CC(=C(/N)Sc1ccccc1N)/C(C#N)=C(/N)Sc1ccccc1N
active: activity change, negative = inhibition [10] -84.2% | Potency [19] 316 nM and 3.16 µM
inactive: activity change, negative = inhibition [12] 8.23% | Potency [1] > 46 µM | Potency [2] > 46 µM | Potency [3] | Potency [4] | outcome [14] | Potency [18] | Potency [20] | outcome [15] | outcome [16] | Potency [8] | Potency [9]

CCOC(=O)C(CCc1ccccc1)NC1CCc2ccccc2N(CC(=O)O)C1=O (stereo not given)
17.9%: max response [6, 22]
11.8%: max response [6, 21]
inactive: activity change, negative = inhibition [6] 1.93% | Potency [17] | Potency [8] | Potency [9]

CNC(=O)[C@H]1O[C@@H](n2cnc3c(NCc4cccc(I)c4)nc(Cl)nc32)[C@H](O)[C@@H]1O
inactive: Potency [8] | Potency [9]

C[C@@]12C(=O)OC(=O)[C@@]1(C)[C@@H]1CC[C@@H]2O1
active: Potency [11] 31.6 µM
inactive: Potency [2] > 46 µM | Potency [4] | Potency [20] | Potency [17] | Potency [7] | Potency [8] | Potency [9]
